High-throughput results deposited in PubChem by several laboratories.
This is a sample that favours compounds with a hit; in the whole collection about 1.1% have one here.
Shn3 inh set2: Schnurri-3 reporter inhibition in Clone20 osteoblasts; Clone20 osteoblast Shn3 3'UTR firefly luciferase, 24 h; inhibition, % at 12.5 µM; AID 588674; 0.52% of 360,000 active;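 active means mean inhibition of at least 75% with every replicate also reaching 75%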;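 further: 0% = median of neutral control wells and 100% = pilot-screen positive control compound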
Gli-Sufu antag: blocks Gli-Sufu signaling in a luciferase reporter; Sufu-KO-LIGHT fibroblasts, Gli luciferase reporter luminescence; 0.74% of 340,000 active; inhibition, % at 5 µM;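 active means inhibition above about 55%, limit read from the data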;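 further: 0% = DMSO-treated cells and 100% = wells with medium but no cells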
NCOA1 inh: human NCOA1 inhibition. 0.12% of 360,000 active. inhibition, % at 3.6 µM. HEK293 GAL4-SRC1 luciferase reporter, luminescence. AID 588354. Q15788;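 active means inhibition above the campaign mean plus 3 SD, with each screening campaign given its own cutoff, cut at about 60% in these data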;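 further: 0% = DMSO treated cells and 100% = gossypol at 36 µM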
SRC3 inh: human NCOA3 inhibition; HEK293 GAL4-SRC3 luciferase reporter, luminescence; inhibition, % at 3.6 µM; Q9Y6Q9; 0.17% of 360,000 active;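 active means inhibition above a per-campaign cutoff, the mean of all compounds plus 3 SD, cut at about 60% in these data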;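 further: 0% = DMSO-treated cells and 100% = gossypol-treated cells at 36 µM; higher means less SRC3-driven luciferase light from the GAL4 reporter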
LRH-1 inv ag: NR5A2 inverse agonism in reporter assay; O00482; HEK293T StAR-luciferase reporter, LRH-1 transfected, 24 h; inhibition, % at 3.6 µM; 0.13% of 360,000 active; AID 602396;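 active means inhibition above the mean inhibition of all tested compounds plus 3 SD, cut at about 73% in these data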;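 further: 0% = DMSO wells and 100% = reporter-only cells lacking LRH-1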
SRC2 inh: inhibits human steroid receptor coactivator 2 | Q15596 | HEK293 GAL4-SRC2 luciferase reporter, luminescence | inhibition, % at 9 µM | 0.17% of 370,000 active | AID 651957;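 active means inhibition above the mean inhibition of all tested compounds plus 3 SD, set per campaign, cut at about 52% in these data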;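 further: 0% = DMSO treated cells and 100% = cells given Gossypol at 36 µM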
Target sequence (Q15596 whole entry, looked up, the tested form may be a part): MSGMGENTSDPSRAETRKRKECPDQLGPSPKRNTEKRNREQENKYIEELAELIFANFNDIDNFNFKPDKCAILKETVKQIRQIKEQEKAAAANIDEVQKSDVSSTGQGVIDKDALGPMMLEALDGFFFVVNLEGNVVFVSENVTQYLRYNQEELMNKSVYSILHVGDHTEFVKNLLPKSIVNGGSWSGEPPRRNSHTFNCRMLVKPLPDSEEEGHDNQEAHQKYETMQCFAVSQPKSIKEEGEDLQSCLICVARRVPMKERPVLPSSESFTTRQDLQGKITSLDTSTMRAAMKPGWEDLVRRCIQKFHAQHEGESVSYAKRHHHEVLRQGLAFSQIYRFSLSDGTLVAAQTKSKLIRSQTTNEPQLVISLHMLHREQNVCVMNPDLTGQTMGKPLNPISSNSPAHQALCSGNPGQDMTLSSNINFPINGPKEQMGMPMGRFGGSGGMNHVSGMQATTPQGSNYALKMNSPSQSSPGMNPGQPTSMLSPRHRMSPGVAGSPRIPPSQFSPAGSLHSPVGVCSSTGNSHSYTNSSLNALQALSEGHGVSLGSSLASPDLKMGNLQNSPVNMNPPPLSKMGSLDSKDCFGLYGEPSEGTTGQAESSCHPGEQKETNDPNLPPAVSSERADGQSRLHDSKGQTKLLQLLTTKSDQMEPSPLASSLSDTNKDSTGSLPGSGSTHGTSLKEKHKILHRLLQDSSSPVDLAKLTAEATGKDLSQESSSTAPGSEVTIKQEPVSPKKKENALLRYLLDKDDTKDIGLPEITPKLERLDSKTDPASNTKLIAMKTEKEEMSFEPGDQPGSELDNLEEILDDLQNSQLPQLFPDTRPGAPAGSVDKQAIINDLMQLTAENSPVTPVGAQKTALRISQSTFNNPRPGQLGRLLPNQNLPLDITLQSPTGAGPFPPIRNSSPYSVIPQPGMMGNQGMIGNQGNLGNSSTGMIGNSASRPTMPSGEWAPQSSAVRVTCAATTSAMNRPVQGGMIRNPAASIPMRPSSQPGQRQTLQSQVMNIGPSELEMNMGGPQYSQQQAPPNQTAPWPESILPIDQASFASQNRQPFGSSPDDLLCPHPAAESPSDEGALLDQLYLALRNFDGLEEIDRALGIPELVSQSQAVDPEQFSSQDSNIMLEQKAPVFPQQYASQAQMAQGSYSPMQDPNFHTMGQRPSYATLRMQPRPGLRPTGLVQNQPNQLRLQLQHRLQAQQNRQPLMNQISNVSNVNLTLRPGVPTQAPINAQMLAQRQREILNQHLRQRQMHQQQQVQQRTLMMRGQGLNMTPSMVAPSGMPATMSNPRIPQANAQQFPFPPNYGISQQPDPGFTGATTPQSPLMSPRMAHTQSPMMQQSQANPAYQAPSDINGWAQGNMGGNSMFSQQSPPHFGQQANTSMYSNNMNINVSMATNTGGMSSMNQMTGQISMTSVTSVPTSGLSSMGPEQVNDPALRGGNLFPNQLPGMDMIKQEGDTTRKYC
The depositor's hits bear a star; . = not tested or not shown.

SMILES | Shn3 inh set2 | Gli-Sufu antag | NCOA1 inh | SRC3 inh | LRH-1 inv ag | SRC2 inh
C=C1CC(Cn2cc(Br)c(=O)[nH]c2=O)(c2ccc(-c3ccccc3)cc2)OC1=O (stereo unspecified) | 95* | 16 | -2 | -13 | 15 | -6
O=C(O)CCCc1ccc2c(c1)CCc1ccccc1-2 | 15 | 13 | 17 | 19 | -9 | 74*
Cn1ccnc1/C(=N\NC(=O)c1ccccc1)c1cccc([N+](=O)[O-])c1 | 4 | -10 | 1 | 10 | 10 | -16
O=C(C#Cc1ccccc1)c1ccc([N+](=O)[O-])cc1 | 95* | 24 | -26 | -9 | -17 | 15
Cc1c(CC(=O)NCCCC(=O)O)c(=O)oc2cc3c(cc12)CCC(C)(C)O3 | 19 | 3 | 25 | 41 | 40 | 75*
COCc1nn2c(N)c(-c3ccccc3)cnc2c1-c1ccccc1 | -72 | -74 | -46 | -76 | -49 | -53
COC(=O)c1cscc1S(=O)(=O)Cc1ccccc1 | 5 | -1 | 8 | 3 | 2 | -8
Cc1ccccc1/C=N/Nc1nc2ccccc2[nH]1 | -60 | -18 | -45 | -55 | -81 | -26
CCCCNc1c(-c2cccc(-c3ccc(OC)cc3)c2)nc2cc(C)ccn12 | 87* | 28 | -18 | 15 | -26 | 23
O=C(CCC(=O)N1CCN(C2c3ccccc3-c3ccccc32)CC1)Nc1nnc(C(F)(F)F)s1 | . | . | . | . | . | -33
COC(=O)C1CCN(C(=O)c2oc3c(Cl)cc(C)cc3c2C)CC1 | -118 | -103 | -254 | -67 | -193 | -37
CCN(CC)S(=O)(=O)c1cc(OC)ccc1N=Nc1ccc(O)c2ncccc12 | 90* | 23 | -4 | 0 | 5 | -14
OCc1nc2ccccc2n1Cc1ccc(Cl)cc1 | 14 | 9 | 14 | -4 | 20 | 6
Cc1c(CCC(=O)N2CCC(C(=O)O)(c3ccccc3)CC2)c(=O)oc2cc3oc4c(c3cc12)CCCC4 | 23 | 9 | 1 | -21 | 3 | 58*
Cc1ccccc1CN1CCCCC(NC(=O)Cc2cccs2)C1=O (stereo unspecified) | . | . | . | . | . | -14
Cc1sc2nc(C3CC3)nc(SCC(=O)N3CCc4ccccc4C3)c2c1C | 10 | 25 | 6 | -2 | 7 | 14
CCCCCCCCCn1c2c(c(=N)c3c1CCC3)CCC2 | 65 | 94* | 71* | 81* | 97* | .
Cc1ccc2nc(NC(=O)CSCC(=O)OCC(=O)c3ccccc3)sc2c1 | 31 | 43 | 30 | 55 | 53 | 73*
Cc1ccc(S(=O)(=O)CCC(=O)OCC(=O)Nc2cc(S(=O)(=O)N3CCOCC3)ccc2C)cc1 | 88* | -3 | -6 | -11 | -4 | 20
CC[C@H](C)C1OC(=O)[C@@H](C)[C@@H](CC)NC(=O)[C@H](C)N(C)C(=O)C(C)(C)C(=O)C(C)NC(=O)[C@H](Cc2ccc(OC)cc2)N(C)C(=O)[C@H](C(C)C)N(C)C(=O)CNC(=O)[C@H](CC(C)C)N(C)C(=O)CNC1=O (stereo partly specified) | 70 | . | 9 | 32 | 31 | .
Cc1ccccc1N1CCN(S(=O)(=O)c2ccc3c(c2)oc(=O)n3C)CC1 | . | . | . | . | . | -18
Cc1ccccc1CS(=O)(=O)c1nnc([C@H](Cc2ccccc2)NC(=O)OC(C)(C)C)o1 | 95* | -1 | -18 | 10 | 7 | -38
CCOC(=O)c1ccc(NC(=O)c2ccc(C)c(S(=O)(=O)N3CCOCC3)c2)cc1 | 42 | -12 | 41 | 53 | 80* | 50
C#CC(=O)N(c1cccc(OC)c1)C(C(=O)NC1CCCC1)c1cccs1 (stereo unspecified) | 100* | 0 | 26 | 59 | 81* | -15
CC(C)c1nc(SCC(=O)Nc2cccc(C(F)(F)F)c2)c2c(=O)n(C)c(=O)n(C)c2n1 | 86* | 16 | 1 | -1 | -15 | 17
SMILES | Shn3 inh set2 | Gli-Sufu antag | NCOA1 inh | SRC3 inh | LRH-1 inv ag | SRC2 inh
CCC(C)NS(=O)(=O)c1ccc2[nH]c(=O)oc2c1 (stereo unspecified) | . | . | . | . | . | 3
Nc1c(Cl)ncnc1N/N=C/c1ccccn1 | . | 77* | . | . | . | 31
Cc1nn(-c2ccccc2)c(C)c1C=NNC(=O)CSc1nc2ccccc2n1C | . | . | . | . | . | 21
O=C(C1CCN(c2ncnc3c2sc2cccc(F)c23)CC1)N1CCN(C(=O)C2CCCO2)CC1 (stereo unspecified) | . | . | . | . | . | -2
CCOC(=O)c1c(C)nn(-c2ccc(NC(=O)/C=C/C(=O)O)cc2)c1C | . | 8 | -65 | 51 | 39 | 61*
CCOc1ccccc1NC(=O)c1nc(S(=O)(=O)Cc2cccc(C)c2)ncc1Cl | 98* | 22 | -5 | -8 | 12 | -11
Cc1cccc(Cn2cc(CN3CC(N(C)CCCOC(=O)c4cc(C)cc(C)c4)CS3(=O)=O)nn2)c1 (stereo unspecified) | . | . | . | . | . | 1
C/C(=N\NC(=O)Cc1cccs1)c1ccco1 | . | . | . | . | . | -12
CN(C)[C@H]1CCN(c2ccc3c(c2)O[C@H]2CCN(C2)S3(=O)=O)C1 | . | . | . | . | . | -40
Oc1[nH]c2ccc(Br)cc2c1N=NC(=S)N1CCOCC1 | 97* | 86* | 24 | 32 | 55 | 16
CC(=O)c1cc(-c2cc(C(=O)O)cc([N+](=O)[O-])c2)c(=O)n2c1CCC2 | . | . | . | . | . | 2
CCOC(=O)[C@@]12CCCC=C1N(CCc1ccc(Cl)cc1)C(=O)[C@H]2CC(=O)N1CCCC1 | . | . | . | . | . | 8
N#Cc1ccccc1N1CCN(S(=O)(=O)c2ccc3c(c2)CCC(=O)N3)CC1 | . | . | . | . | . | 3
CCC(CO)[n+]1c(C)cc(/C=C2\Sc3ccccc3N2Cc2ccccc2)cc1C (stereo unspecified) | 76 | 87* | 8 | 3 | 12 | -22
c1ccc(CCNc2ccnc3cc4ccccc4cc23)cc1 | 94* | 83* | -1 | -7 | 1 | -18
O=C1CSc2ccc(C(=O)N3CCCC(C(=O)N4CCCN(Cc5ccccc5)CC4)C3)cc2N1 (stereo unspecified) | . | . | . | . | . | 0
COc1cccc(C(NC(C)=O)c2ccc3cccnc3c2O)c1 (stereo unspecified) | 83 | 69* | 20 | 26 | 76* | 26
Cc1c(CCC(=O)N[C@@H](C)C(=O)O)c(=O)oc2cc3oc4c(c3cc12)CCCC4 | 36 | 11 | 9 | 1 | 5 | 67*
Cc1oc2cc3oc(=O)c(CCC(=O)N4CCC(C(=O)O)(c5ccccc5)CC4)c(C)c3cc2c1C | 13 | . | 16 | 11 | 17 | 3
COc1cccc(N2CCN(CC(=O)N(C)Cc3ccccc3Cl)CC2)c1 | . | . | . | . | . | -10
CC1=NN(c2ccccc2)C(=O)/C1=C\C=C\c1ccccc1 | 15 | 22 | -1 | 2 | 7 | -7
COC(=O)[C@@H](CC(C)C)CP(=O)(OC)[C@@H](C)NC(=O)OCc1ccccc1 (stereo partly specified) | . | . | . | . | . | 5
CCn1c(=O)c([N+](=O)[O-])c(NCCN(C)C)c2ccccc21 | -7 | 5 | -7 | 13 | 10 | -17
Cc1ccc(Cn2c(=O)n(C)c(=O)c3sccc32)cc1 | 27 | 22 | -7 | 6 | 7 | -7
O=C(Nc1ccc(OC(F)(F)F)cc1)Nc1c(-c2ccc(C(F)(F)F)cc2)nc2ncccn12 | . | . | . | . | . | -5
C=C(C(=O)c1ccccc1)C(C(=C)C(=O)c1ccccc1)c1ccc(OC)cc1 | 97* | 14 | -4 | 13 | 4 | 17
